Values without a mark were called inactive. Results filed as inconclusive are left out. Entries that show only a call come without a potency. The source made the active and inactive calls. Unless noted, calls come from the whole dose curve; as a rule, active = well fitted curve in the direction sought with a large enough effect; inconclusive = small, poorly fitted or top-dose-only effect, or another doubt; inactive = no such curve, though single readings can be large; an effect the other way counts as inactive or inconclusive.
Tests used:
[1] = test system: Zika virus NS2B-NS3 protease; test: Primary screen GU AMC qHTS for Zika virus inhibitors (AID 1347154); conditions: Zika NS2B-NS3 unlinked protease, AMC fluorogenic substrate; series mostly up to 54.1 µM; note: nearly all actives have a fitted effect of over 70% in size; note: potency is the fitted concentration of half-maximal effect
Procedure, shortened: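 Unlinked Zika NS2B hydrophilic domain/NS3 protease domain noncovalent complex (25 nM final) in 10 mM Tris-HCl pH 8.0, 0.01% Tween 20, with AMC peptide substrate. Fluorescence (ex 340, em 450 nm) change over 15 min, room temperature; percent inhibition fitted to 4-parameter Hill equation.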

[2] = Primary qHTS for small molecule stabilizers of the endoplasmic reticulum resident proteome: Secreted ER Calcium Modulated Protein (SERCaMP) assay (AID 1508630); conditions: SH-SY5Y GLuc-SERCaMP (Gaussia luciferase released on ER calcium loss) secretion, thapsigargin, luminescence; series mostly up to 38.4 µM
Procedure, shortened: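 GLuc-SERCaMP-expressing SH-SY5Y cells, pretreated 16 h with compound, are challenged with thapsigargin to empty ER calcium stores; after 4 h, coelenterazine is added directly to the medium and luminescence is imaged.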

[3] = molecular target: Glucocorticoid receptor (Homo sapiens) (UniProt P04150); test: GR-GFP Redistribution (AID 450;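 active = compounds whose dose series gives a full or clear partial fitted curve of increased nuclear translocation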; note: potency is the fitted concentration of half-maximal effect); conditions: U2OS GR-GFP nuclear translocation, laser cytometry, 2 h
[4] = molecular target: Glucocorticoid receptor (Homo sapiens) (UniProt P04150); test: GR-EFC Redistribution (AID 451; calls by dose curve; note: potency is the fitted concentration of half-maximal effect); conditions: CHO-K1 GR-EFC translocation, beta-gal luminescence, 2 h
Procedure, shortened: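 CHO-K1 cells stably expressing nuclear-localized β-gal enzyme acceptor and GR fused C-terminally to the enzyme donor fragment; ligand-driven nuclear translocation restores β-gal by complementation. Compounds titrated up to 46 uM final, 2 h at 37 °C; luminescence read.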

[5] = molecular target: DNA dC->dU-editing enzyme APOBEC-3G (Homo sapiens) (UniProt Q9HC16); test: qHTS for inhibitors of Vif-A3G interactions: Validation (AID 588379); conditions: Vif-A3G protein interaction assay; series mostly up to 46.1 µM
Procedure, shortened: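 HeLa cells stably expressing Vif and A3G-eYFP, 700 cells/well, incubated overnight at 37 deg C, then exposed to compound overnight at 37 deg C. Inhibition of Vif-mediated degradation read as increased yellow fluorescence (Ex 488/Em 500-530) by laser-scanning cytometry.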

[6] = molecular target: Mitogen-activated protein kinase 10 (Mus musculus) (UniProt Q61831); test: JNK3 AlphaScreen Assay (AID 530; active = well fitted curve in either direction with a large enough effect, not every such curve was filed as active;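 note: kinase came from lysate of stimulated human HepG2 cells; signal reports phosphorylation of biotinylated GST-cJun 1-79 at Ser73 with 10 µM ATP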); conditions: JNK3 lysate, c-Jun phosphorylation; series mostly up to 57.1 µM
Procedure, shortened: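 JNK3 came from HepG2 lysates pre-activated with IL-1beta and TNF-alpha and phosphorylated biotinylated GST-cJun (1-79) at 10 uM ATP, pH 7.6, room temperature. Compounds were titrated. AlphaScreen signal used anti-phospho-cJun (Ser73) antibody.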

[7] = molecular target: Ubiquitin carboxyl-terminal hydrolase 1 (Homo sapiens) (UniProt O94782); test: Inhibitors of USP1/UAF1: Pilot qHTS (AID 504865); conditions: purified USP1/UAF1, Ub-rhodamine cleavage fluorescence; series mostly up to 114 µM;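 note: rhodamine fluorescence freed from ubiquitin-rhodamine substrate followed over time; top concentration of the series differs between compounds; nearly all actives have a fitted effect of over 35% in size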
Procedure, shortened: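 USP1/UAF1 complex (1nM) preincubated with compound 15 min at room temperature, then Ub-Rho substrate (150nM final) added. Fluorescence read kinetically at 480/540 nm, 6 reads every 60 seconds. Buffer: 50mM HEPES pH 7.8, 0.5mM EDTA, 0.1 mg/ml BSA, 1mM TCEP, 0.01% Tween-20.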

[8] = molecular target: 3',5'-cyclic-AMP phosphodiesterase 4B (Homo sapiens) (UniProt Q07343); test: qHTS Assay for Inhibitors of PDE-IV (AID 607; active = well fitted activation curve with a large enough effect in the main read-out, with a control signal flat, not every such curve was filed as active); conditions: HEK293 ACTOne CNG channel cells, membrane potential fluorescence; series mostly up to 22.9 µM
Procedure, shortened: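 HEK293 ACTOne cells with CNG channel (1000/well), endogenous PDE4; membrane potential dye, compounds up to 22.9 uM final. Fluorescence Ex 535/Em 590; RO 20-1724 (100 uM final) as reference.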

[9] = molecular target: Cytochrome P450 1A2 (Homo sapiens) (UniProt P05177); test: p450-cyp1a2 (AID 410; calls by dose curve; note: potency is the fitted concentration of half-maximal effect); conditions: recombinant CYP1A2, luciferin-ME demethylation, luminescence; series mostly up to 57 µM
Procedure, shortened: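 Inhibition was calculated relative to 57 uM furafylline (full inhibition). The reaction used human CYP1A2 at 20nM with Luciferin-ME at its Km, 100uM, driven by an NADPH-regenerating system for 60 min at room temperature.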

[10] = molecular target: Cytochrome P450 2D6 (Homo sapiens) (UniProt P10635); test: qHTS Assay for Inhibitors and Substrates of Cytochrome P450 2D6 (AID 891); conditions: recombinant CYP2D6, luciferin-ME EGE luminescence; series mostly up to 57.1 µM; note: potency is the fitted concentration of half-maximal effect; nearly all actives have a fitted effect of over 60% in size
Procedure, shortened: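 Human CYP2D6 (5 nM) with 30 uM Luciferin-ME EGE (at Km) in 100 mM KPO4, compound preincubated 10 min, then NADPH regeneration system for 60 min at room temperature. Luciferin read by luminescence; normalized to 1.43 uM quinidine.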

[11] = molecular target: Cytochrome P450 3A4 (Homo sapiens) (UniProt P08684); test: qHTS Assay for Activators of Cytochrome P450 3A4 (AID 885); conditions: recombinant CYP3A4, Luciferin-PPXE luminescence, 60 min; series mostly up to 57.1 µM; note: nearly all actives have a fitted effect of over 65% in size
Procedure, shortened: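 Human CYP3A4 (20 nM) with Luciferin-PPXE at 25 uM (its KM) in 200 mM KPO4; 10 min compound preincubation, then NADPH regeneration and 60 min reaction at RT. Luciferin read by luminescence; normalized to 57 uM ketoconazole full inhibition.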

[12] = AP1 Signaling Pathway (AID 357; active = well fitted curve in either direction with a large enough effect, not every such curve was filed as active); conditions: ME-180 AP-1-bla reporter, EGF-induced, beta-lactamase ratio, 5 h; series mostly up to 38 µM
Procedure, shortened: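 ME-180 cells with beta-lactamase reporter under AP-1 response element, stimulated with EC50 EGF; compounds tested in titration series, 5 h at 37 °C. CCF4 substrate added 2.5 h at room temperature; 460/530 nm emission ratio gave %activity and AC50.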

Chain of Glucocorticoid receptor (Homo sapiens) (P04150 whole entry, looked up, the tested form may be a part): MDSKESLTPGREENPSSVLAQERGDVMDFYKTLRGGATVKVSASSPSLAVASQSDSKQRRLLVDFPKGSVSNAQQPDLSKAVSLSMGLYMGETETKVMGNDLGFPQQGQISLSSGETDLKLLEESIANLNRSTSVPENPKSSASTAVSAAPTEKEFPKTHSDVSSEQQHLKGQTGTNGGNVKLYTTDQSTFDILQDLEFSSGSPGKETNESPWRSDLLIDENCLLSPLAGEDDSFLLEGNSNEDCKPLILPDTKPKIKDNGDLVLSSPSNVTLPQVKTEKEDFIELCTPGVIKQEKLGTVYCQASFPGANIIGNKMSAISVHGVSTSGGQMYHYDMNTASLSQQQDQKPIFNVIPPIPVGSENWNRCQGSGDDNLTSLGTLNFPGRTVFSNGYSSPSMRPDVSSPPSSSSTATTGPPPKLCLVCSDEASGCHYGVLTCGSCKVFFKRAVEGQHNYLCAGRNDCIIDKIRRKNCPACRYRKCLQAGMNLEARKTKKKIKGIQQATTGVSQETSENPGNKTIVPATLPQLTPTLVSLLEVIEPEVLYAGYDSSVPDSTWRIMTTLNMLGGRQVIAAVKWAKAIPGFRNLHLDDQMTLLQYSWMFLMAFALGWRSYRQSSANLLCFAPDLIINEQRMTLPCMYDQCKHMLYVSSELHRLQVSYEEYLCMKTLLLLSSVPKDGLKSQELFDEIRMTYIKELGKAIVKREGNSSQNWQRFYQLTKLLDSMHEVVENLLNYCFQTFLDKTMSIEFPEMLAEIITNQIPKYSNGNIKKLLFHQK
Chain of Cytochrome P450 1A2 (Homo sapiens) (P05177 whole entry, looked up): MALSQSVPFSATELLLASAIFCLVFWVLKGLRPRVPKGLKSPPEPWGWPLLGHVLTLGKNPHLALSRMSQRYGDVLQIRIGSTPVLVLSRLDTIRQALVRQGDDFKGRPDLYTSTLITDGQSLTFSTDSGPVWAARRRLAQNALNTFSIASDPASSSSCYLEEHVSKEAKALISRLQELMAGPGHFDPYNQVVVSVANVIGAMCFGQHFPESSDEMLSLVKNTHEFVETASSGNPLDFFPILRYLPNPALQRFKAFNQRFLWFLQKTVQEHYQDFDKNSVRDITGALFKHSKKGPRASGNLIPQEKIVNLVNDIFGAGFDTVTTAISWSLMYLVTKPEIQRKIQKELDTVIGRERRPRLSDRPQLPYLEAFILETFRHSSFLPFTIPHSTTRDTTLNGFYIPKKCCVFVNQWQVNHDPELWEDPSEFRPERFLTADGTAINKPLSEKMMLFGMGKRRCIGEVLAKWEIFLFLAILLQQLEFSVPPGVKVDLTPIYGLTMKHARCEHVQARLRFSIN
Chain of Ubiquitin carboxyl-terminal hydrolase 1 (Homo sapiens) (O94782 whole entry, looked up): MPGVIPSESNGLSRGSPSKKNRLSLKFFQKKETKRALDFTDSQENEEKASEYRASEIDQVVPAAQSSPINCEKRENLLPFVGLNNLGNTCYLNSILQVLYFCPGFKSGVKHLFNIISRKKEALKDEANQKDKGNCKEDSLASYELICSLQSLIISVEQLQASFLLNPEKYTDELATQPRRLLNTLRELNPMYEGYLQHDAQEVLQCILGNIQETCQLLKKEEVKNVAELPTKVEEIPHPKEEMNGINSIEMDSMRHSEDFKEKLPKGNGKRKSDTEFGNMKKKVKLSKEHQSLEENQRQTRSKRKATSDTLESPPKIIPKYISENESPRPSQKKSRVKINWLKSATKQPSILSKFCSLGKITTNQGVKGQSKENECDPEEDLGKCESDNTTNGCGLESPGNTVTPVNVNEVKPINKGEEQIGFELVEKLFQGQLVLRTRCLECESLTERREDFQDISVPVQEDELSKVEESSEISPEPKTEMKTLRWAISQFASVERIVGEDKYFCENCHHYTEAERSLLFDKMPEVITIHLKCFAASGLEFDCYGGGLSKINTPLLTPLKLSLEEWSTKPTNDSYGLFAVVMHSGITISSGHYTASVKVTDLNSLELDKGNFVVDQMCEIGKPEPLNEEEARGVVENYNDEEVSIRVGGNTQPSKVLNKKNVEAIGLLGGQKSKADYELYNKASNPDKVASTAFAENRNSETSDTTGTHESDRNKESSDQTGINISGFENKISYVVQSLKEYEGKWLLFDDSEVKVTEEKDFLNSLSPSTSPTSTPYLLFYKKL
Chain of DNA dC->dU-editing enzyme APOBEC-3G (Homo sapiens) (Q9HC16 whole entry, looked up): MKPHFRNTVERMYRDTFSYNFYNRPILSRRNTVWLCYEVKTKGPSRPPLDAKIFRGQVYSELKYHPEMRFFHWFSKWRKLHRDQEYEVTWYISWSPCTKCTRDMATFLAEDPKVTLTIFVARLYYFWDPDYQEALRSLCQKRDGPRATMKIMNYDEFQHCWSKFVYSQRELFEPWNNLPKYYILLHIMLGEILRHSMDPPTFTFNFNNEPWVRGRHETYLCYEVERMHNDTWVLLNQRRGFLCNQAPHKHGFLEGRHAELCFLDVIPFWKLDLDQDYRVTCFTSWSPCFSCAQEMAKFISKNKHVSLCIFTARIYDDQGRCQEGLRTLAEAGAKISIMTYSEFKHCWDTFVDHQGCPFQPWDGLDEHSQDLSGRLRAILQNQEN
Chain of 3',5'-cyclic-AMP phosphodiesterase 4B (Homo sapiens) (Q07343 whole entry, looked up): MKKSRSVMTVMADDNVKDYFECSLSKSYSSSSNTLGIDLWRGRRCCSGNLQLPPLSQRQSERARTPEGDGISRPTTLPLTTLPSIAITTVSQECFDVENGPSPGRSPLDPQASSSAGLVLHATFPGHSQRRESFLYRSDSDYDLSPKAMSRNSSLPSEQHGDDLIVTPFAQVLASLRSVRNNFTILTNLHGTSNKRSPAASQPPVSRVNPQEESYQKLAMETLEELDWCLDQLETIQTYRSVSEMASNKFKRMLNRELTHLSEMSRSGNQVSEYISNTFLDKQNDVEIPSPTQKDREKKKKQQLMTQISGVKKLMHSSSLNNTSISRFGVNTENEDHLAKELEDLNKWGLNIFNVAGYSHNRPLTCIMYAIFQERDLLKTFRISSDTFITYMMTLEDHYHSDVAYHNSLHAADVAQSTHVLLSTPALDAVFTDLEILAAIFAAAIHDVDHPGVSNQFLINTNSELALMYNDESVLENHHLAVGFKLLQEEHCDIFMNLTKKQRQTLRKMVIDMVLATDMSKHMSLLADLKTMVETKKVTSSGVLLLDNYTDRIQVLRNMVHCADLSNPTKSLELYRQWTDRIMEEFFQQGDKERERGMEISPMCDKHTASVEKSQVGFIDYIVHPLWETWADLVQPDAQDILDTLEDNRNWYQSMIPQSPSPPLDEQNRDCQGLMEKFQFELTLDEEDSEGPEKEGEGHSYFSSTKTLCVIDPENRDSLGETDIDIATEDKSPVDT
Chain of Cytochrome P450 2D6 (Homo sapiens) (P10635 whole entry, looked up): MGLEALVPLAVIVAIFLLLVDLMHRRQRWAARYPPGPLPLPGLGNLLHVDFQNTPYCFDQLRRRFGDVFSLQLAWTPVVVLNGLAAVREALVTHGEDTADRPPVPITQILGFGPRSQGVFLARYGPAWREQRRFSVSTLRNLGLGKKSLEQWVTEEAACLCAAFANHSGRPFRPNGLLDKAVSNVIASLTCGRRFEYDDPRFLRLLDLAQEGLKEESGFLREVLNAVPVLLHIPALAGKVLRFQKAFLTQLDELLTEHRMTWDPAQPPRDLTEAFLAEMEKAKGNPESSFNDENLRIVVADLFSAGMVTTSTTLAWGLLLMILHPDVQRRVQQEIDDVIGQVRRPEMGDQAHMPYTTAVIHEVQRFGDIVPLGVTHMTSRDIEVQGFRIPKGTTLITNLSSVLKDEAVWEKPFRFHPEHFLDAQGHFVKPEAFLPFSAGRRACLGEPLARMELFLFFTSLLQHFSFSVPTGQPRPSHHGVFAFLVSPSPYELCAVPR
Chain of Cytochrome P450 3A4 (Homo sapiens) (P08684 whole entry, looked up): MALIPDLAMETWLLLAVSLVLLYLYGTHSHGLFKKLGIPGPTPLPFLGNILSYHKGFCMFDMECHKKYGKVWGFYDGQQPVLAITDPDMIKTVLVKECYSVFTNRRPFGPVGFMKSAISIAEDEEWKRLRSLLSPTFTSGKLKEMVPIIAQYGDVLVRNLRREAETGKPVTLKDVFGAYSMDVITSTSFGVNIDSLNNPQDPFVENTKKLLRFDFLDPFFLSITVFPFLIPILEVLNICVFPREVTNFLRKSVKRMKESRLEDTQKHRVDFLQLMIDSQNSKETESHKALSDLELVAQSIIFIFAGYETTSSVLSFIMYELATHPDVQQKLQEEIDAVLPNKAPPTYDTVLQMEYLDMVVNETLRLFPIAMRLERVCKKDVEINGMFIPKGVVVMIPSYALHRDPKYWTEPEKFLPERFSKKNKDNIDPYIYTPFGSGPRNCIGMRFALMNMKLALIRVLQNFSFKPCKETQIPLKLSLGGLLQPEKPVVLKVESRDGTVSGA

Structure (SMILES) | Potency [1] | Potency [2] | Potency [3] | Potency [4] | Potency [5] | outcome [6] | Potency [7] | Potency [8] | Potency [9] | Potency [10] | Potency [11] | outcome [12]
Cc1ccc2cc3c(ccc4ccccc43)c3c2c1CC3 | inactive | inactive |  |  |  |  |  |  |  |  |  | 
CN[C@@H]1C[C@H](c2ccc(Cl)c(Cl)c2)c2ccccc21 | inactive | inactive | > 46 µM | > 46 µM | inactive |  |  |  |  |  |  | 
CCOC(OCC)P(=O)(O)CCCN | inactive | inactive |  | > 46 µM | inactive | inactive | inactive |  |  |  |  | 
C/C(=C\[C@@H](N)C(=O)O)CP(=O)(O)O | inactive | inactive | > 46 µM | > 46 µM | inactive | inactive | inactive |  |  |  |  | 
CCCN1C[C@H](C)N([C@H](c2ccc(C(=O)N(CC)CC)cc2)c2cccc(OC)c2)C[C@H]1C | inactive | inactive | > 46 µM | > 46 µM | inactive | inactive | inactive | inactive |  |  |  | 
C/C(=C\C=C/[C@@H](C)C(=O)O)[C@H]1CN[C@H](C(=O)O)[C@@H]1CC(=O)O | inactive | inactive |  | > 46 µM | inactive | inactive | inactive |  | inactive |  |  | 
CCCN[C@@H]1CCc2c(OC)cccc2[C@@H]1C | inactive | inactive |  | > 46 µM | inactive |  | inactive |  |  | 0.251 µM (active) |  | 
CCC[C@@H]1CC2=CC(=O)CC[C@]2(C)[C@@H]2CC[C@@]3(C)[C@H](CC[C@]3(O)CCC(=O)O)[C@H]12 | inactive | inactive | > 46 µM | > 46 µM | inactive | inactive | inactive | inactive | inactive |  |  | 
COc1ccc(C[C@H]2NC[C@H](O)[C@@H]2OC(C)=O)cc1 | inactive | inactive | > 46 µM | > 46 µM | inactive |  | inactive | inactive | inactive | 7.94 µM (active) |  | 
Clc1ccc(C2=CCC[C@H]3CC[C@@H]2N3)cn1 | inactive | inactive | > 46 µM | > 46 µM | inactive | inactive | inactive |  | 15.8 µM (active) |  | inactive | 
CC(C)(c1ccc(OCC2CO2)cc1)c1ccc(OCC2CO2)cc1 (stereo unspecified) | inactive | inactive |  |  |  |  |  |  |  |  |  | 
C[C@@H]1O[C@H](O[C@@H]2C[C@@H](O)[C@]3(CO)[C@H]4[C@H](O)C[C@]5(C)[C@@H](C6=CC(=O)OC6)CC[C@@]5(O)[C@@H]4CC[C@]3(O)C2)[C@@H](O)[C@H](O)[C@H]1O | inactive | inactive |  |  | inactive | inactive | inactive |  |  | 0.0501 µM (active) |  | 
Cc1ncc(C[n+]2csc(CCO)c2C)c(=O)[nH]1 | inactive | inactive |  |  |  |  |  |  |  |  |  | 
O=C1Nc2cc(Cl)c(Cl)cc2N2CCNC[C@H]12 | inactive | inactive |  | > 46 µM | inactive | inactive | inactive |  |  |  |  | 
O=C1CC[C@@]2(O)[C@H]3Cc4ccc(O)c5c4[C@@]2(CCN3CC2CC2)[C@@H]1O5 | inactive | inactive |  |  | inactive | inactive | inactive | inactive |  |  |  | inactive
Cc1o[nH]c(=O)c1C[C@@H](N)C(=O)O | inactive | inactive | > 46 µM | > 46 µM | inactive | inactive |  |  | inactive |  |  | 
COC(=O)CN1CN(c2ccccc2)C2(CCN(Cc3ccc4ccccc4c3)CC2)C1=O | inactive | inactive |  | > 46 µM | inactive | inactive |  | inactive | inactive |  | inactive | 
COC1=CC(=O)OC(/C=C/c2ccccc2)C1 (stereo unspecified) | inactive | inactive | > 20.6 µM |  |  |  |  |  |  |  |  | inactive
c1ccc(C[C@@H](c2ccccc2)N2CCCCC2)cc1 | inactive | inactive | > 46 µM | > 46 µM | inactive | inactive | inactive |  | 15.8 µM (active) | 2 µM (active) | inactive | 
N[C@@H](CCCCP(=O)(O)O)C(=O)O | inactive | inactive | > 46 µM | > 46 µM | inactive | inactive | inactive |  |  |  |  | 
CC[C@@H](CO)NC(=O)[C@H]1C=C2c3cccc4[nH]cc(c34)C[C@H]2N(C)C1 | 29.9 µM (active) | inactive | > 46 µM | > 46 µM | inactive |  |  | inactive |  |  |  | 
CCCCCCCCCOc1ccc2[nH]cc(CCN)c2c1 | inactive | inactive | > 46 µM | > 46 µM | inactive |  |  | inactive | 0.0398 µM (active) |  | inactive | 

Source: PubChem BioAssay (NCATS)
